Experiment [1] concerns the target T1, Serine/threonine-protein kinase Nek9 (Homo sapiens) (UniProt Q8TD19).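 Also: each value is a mean percent inhibition of NEK9.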
T1 sequence (whole entry): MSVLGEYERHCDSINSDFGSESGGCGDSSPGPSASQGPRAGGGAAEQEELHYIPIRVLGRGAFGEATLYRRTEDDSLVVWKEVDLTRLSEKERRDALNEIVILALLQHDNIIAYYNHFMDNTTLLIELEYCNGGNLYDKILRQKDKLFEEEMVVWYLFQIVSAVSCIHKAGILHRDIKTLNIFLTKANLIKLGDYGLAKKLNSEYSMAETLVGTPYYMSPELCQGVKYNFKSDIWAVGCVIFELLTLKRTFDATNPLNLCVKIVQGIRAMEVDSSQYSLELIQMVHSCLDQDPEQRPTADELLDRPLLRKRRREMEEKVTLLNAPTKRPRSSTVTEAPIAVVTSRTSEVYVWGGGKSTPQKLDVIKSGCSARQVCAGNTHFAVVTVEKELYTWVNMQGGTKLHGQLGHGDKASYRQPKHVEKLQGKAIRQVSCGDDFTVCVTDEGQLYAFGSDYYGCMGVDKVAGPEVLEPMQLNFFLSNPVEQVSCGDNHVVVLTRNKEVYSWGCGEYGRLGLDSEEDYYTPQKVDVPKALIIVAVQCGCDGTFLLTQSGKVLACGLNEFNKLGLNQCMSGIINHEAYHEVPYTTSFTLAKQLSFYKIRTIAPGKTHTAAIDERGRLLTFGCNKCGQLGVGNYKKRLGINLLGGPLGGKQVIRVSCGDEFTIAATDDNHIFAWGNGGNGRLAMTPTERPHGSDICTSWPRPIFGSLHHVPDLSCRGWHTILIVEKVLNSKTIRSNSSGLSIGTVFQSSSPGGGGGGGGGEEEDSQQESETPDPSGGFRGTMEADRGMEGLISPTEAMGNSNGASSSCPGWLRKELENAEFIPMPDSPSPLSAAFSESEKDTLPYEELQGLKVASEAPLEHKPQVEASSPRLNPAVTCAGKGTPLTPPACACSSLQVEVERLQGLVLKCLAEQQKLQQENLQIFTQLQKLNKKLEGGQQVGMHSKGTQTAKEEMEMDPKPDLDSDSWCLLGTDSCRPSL
The note with it: at 1 µM.

The target in experiment [2] is Serine/threonine-protein kinase PLK1 (Homo sapiens) (UniProt P53350). Particulars: at 0.1 µM.
For experiment [3] the target is unchanged. The note with it: at 1 µM.
Experiment [4] has as its target T2, Dual specificity protein kinase TTK (Homo sapiens) (UniProt P33981).
T2 sequence (whole entry): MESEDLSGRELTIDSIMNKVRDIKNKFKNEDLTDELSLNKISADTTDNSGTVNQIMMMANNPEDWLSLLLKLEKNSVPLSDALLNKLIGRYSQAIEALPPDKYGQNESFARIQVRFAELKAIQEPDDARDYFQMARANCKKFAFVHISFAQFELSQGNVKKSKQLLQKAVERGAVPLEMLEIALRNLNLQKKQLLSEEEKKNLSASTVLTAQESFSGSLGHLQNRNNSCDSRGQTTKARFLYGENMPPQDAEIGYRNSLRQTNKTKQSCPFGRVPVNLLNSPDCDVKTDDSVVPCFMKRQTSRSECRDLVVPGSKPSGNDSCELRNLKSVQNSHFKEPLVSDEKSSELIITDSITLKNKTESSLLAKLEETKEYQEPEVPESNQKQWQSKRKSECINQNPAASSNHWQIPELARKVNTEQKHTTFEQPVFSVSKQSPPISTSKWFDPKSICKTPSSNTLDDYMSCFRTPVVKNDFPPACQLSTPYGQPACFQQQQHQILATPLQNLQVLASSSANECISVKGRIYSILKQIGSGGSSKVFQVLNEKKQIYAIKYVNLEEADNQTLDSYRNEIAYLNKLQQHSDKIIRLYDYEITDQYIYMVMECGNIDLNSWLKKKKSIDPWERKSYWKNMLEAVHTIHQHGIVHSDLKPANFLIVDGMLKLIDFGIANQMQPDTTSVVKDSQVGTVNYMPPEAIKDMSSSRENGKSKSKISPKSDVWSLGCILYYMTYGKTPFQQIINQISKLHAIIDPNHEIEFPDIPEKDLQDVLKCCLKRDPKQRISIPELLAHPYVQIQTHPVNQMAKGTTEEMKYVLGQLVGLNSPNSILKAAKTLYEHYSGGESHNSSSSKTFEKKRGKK
The note with it: at 0.1 µM.

The test system of experiment [5] is T3, Receptor-type tyrosine-protein kinase FLT3 (Homo sapiens), P36888 [D835Y].
T3 sequence (whole entry): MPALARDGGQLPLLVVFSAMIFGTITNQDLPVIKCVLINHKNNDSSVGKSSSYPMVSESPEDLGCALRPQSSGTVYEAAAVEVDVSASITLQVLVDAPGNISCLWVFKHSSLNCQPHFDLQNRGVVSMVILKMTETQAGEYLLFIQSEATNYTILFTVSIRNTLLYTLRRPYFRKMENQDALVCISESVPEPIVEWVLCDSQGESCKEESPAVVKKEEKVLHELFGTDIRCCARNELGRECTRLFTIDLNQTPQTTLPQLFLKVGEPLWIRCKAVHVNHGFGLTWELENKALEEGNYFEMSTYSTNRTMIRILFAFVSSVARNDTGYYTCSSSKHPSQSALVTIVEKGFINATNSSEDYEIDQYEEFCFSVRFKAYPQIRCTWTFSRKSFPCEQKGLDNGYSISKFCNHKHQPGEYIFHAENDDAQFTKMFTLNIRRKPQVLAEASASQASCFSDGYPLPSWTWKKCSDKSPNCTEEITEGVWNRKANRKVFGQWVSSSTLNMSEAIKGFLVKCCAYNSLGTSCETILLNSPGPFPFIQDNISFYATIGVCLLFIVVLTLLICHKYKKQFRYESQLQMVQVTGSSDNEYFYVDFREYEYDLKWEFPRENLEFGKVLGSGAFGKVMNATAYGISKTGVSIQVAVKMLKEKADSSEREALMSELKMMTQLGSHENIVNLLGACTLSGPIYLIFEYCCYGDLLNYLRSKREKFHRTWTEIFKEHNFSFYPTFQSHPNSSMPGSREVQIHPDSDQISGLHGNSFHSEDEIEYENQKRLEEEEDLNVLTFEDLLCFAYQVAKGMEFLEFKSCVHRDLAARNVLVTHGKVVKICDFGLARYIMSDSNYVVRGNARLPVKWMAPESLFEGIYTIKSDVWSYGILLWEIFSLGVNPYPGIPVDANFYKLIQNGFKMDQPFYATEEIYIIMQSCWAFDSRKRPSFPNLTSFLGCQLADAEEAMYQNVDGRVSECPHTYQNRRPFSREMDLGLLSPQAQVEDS
Particulars: at 1 µM.

The target in experiment [6] is Vascular endothelial growth factor receptor 3 (Homo sapiens) (UniProt P35916). Particulars: at 0.1 µM.
For experiment [7] the target is unchanged. The note with it: at 1 µM.
Experiment [8] concerns the target Macrophage colony-stimulating factor 1 receptor (Homo sapiens) (UniProt P07333). Particulars: at 0.1 µM.
Experiment [9] shares this target. Particulars: at 1 µM.
Experiment [10] concerns the target Tyrosine-protein kinase Fyn (Homo sapiens) (UniProt P06241). Particulars: at 0.1 µM.
Experiment [11] has the same target. The note with it: at 1 µM.
In experiment [12] the target is Tyrosine-protein kinase HCK (Homo sapiens) (UniProt P08631). Particulars: at 0.1 µM.
The target is the same in experiment [13]. The note with it: at 1 µM.
In experiment [14] the target is Insulin-like growth factor 1 receptor (Homo sapiens) (UniProt P08069). Particulars: at 0.1 µM.
Experiment [15] has the same target. The note with it: at 1 µM.
Experiment [16] has as its target Insulin receptor (Homo sapiens) (UniProt P06213). Particulars: at 0.1 µM.
Experiment [17] shares this target. The note with it: at 1 µM.
The target of experiment [18] is Insulin receptor-related protein (Homo sapiens) (UniProt P14616). The note with it: at 0.1 µM.
Experiment [19] shares this target. The note with it: at 1 µM.
Experiment [20] concerns the target T4, Tyrosine-protein kinase ITK/TSK (Homo sapiens) (UniProt Q08881).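 Also: mean percent inhibition of ITK from the GSK PKIS screen.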
T4 sequence (whole entry): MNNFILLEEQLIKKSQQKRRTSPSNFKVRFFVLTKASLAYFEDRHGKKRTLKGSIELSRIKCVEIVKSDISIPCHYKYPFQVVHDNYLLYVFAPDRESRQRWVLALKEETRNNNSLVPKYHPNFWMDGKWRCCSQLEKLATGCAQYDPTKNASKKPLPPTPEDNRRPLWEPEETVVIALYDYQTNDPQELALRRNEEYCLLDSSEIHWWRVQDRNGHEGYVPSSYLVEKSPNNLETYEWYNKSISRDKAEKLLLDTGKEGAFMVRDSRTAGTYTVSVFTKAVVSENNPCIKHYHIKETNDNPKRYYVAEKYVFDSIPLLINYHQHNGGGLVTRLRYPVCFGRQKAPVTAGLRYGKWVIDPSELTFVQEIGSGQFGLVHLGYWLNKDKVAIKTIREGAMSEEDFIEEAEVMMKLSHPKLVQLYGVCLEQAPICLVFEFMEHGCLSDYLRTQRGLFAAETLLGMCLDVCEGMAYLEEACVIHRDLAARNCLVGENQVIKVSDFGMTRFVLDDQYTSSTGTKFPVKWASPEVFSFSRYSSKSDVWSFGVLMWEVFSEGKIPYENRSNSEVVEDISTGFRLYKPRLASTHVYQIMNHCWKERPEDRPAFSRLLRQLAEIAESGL
Particulars: at 0.1 µM.

Sequence of Insulin receptor-related protein (Homo sapiens) (P14616 27-742 limits assumed): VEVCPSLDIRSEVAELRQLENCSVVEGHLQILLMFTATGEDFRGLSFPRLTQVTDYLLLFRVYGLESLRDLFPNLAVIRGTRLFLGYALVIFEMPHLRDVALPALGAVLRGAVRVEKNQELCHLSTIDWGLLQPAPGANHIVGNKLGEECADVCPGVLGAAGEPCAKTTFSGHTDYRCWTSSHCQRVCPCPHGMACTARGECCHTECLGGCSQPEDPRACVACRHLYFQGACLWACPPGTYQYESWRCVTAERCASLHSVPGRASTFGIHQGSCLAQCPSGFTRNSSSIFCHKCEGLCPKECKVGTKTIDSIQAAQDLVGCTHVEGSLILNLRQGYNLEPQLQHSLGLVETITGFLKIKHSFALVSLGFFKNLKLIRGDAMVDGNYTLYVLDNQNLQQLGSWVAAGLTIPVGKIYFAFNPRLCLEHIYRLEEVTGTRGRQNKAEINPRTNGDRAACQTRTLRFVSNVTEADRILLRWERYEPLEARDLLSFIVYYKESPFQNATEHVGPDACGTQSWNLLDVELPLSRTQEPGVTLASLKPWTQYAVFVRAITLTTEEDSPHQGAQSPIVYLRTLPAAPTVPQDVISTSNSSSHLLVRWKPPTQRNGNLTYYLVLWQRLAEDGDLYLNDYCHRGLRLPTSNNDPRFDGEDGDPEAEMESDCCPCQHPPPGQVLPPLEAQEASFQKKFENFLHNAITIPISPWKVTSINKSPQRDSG
Sequence of Insulin receptor-related protein (Homo sapiens) (P14616 747-1297 limits assumed): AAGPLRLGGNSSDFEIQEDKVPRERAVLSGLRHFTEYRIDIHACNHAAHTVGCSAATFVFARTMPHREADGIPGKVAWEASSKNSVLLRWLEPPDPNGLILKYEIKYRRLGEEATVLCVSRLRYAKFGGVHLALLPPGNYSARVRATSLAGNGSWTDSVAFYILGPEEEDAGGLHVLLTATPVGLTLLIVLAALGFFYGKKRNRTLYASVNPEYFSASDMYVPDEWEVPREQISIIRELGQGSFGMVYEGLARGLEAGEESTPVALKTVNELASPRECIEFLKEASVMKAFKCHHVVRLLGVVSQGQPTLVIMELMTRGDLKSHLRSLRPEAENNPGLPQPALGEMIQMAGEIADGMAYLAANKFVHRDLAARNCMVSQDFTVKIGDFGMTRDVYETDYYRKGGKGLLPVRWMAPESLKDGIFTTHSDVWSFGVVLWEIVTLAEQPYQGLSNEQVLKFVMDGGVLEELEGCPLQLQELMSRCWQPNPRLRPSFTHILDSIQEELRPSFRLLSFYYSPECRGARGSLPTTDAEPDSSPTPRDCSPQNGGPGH
Sequence of Vascular endothelial growth factor receptor 3 (Homo sapiens) (P35916 whole entry): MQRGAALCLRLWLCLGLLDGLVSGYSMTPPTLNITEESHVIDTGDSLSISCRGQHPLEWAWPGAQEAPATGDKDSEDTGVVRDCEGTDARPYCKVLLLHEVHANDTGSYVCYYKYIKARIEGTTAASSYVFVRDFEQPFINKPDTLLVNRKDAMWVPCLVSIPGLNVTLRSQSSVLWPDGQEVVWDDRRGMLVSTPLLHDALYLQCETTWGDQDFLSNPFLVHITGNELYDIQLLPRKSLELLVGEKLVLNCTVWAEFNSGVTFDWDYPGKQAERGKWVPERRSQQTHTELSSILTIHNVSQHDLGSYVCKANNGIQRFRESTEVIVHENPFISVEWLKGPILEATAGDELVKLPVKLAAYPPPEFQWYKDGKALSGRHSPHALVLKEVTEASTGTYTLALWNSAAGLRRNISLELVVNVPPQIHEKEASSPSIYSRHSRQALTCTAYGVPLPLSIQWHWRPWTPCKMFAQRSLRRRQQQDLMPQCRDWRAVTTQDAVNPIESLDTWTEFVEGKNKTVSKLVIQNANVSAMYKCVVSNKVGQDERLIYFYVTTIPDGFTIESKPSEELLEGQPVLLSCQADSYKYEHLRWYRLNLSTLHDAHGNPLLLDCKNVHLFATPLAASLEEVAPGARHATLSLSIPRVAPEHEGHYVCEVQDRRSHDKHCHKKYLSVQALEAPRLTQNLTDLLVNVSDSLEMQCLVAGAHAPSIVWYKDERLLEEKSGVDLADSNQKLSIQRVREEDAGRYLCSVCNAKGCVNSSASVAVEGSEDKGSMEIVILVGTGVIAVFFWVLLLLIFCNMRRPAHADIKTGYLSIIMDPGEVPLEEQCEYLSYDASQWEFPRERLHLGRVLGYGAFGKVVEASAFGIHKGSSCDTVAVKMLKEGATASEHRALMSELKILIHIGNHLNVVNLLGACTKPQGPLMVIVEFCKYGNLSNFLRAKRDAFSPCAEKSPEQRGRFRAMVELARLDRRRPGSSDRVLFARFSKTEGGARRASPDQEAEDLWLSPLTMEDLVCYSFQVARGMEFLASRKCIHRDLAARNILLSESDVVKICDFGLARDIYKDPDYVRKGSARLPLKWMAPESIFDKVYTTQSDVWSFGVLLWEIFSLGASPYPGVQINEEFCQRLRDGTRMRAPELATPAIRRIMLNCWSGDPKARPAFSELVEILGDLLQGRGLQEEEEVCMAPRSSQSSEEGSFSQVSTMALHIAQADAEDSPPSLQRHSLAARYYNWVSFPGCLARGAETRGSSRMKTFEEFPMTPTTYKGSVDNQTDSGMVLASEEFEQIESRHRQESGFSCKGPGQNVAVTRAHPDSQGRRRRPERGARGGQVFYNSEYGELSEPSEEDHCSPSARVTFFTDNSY
Sequence of Tyrosine-protein kinase Fyn (Homo sapiens) (P06241 2-537 limits assumed): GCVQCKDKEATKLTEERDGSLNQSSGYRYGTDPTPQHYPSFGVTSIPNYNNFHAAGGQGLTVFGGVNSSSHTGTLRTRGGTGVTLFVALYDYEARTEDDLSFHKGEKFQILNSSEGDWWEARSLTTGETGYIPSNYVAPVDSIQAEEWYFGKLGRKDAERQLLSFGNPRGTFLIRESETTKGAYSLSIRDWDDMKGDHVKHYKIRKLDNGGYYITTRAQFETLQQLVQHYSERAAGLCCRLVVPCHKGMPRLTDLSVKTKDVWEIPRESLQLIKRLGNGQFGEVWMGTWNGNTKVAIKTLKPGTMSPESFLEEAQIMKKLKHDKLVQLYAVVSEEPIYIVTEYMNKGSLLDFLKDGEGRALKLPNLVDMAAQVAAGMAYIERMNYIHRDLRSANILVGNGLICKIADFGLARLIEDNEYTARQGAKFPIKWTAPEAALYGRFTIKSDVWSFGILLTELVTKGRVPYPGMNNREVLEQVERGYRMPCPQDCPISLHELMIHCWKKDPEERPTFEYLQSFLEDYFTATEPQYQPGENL
Sequence of Insulin-like growth factor 1 receptor (Homo sapiens) (P08069 31-736 limits assumed): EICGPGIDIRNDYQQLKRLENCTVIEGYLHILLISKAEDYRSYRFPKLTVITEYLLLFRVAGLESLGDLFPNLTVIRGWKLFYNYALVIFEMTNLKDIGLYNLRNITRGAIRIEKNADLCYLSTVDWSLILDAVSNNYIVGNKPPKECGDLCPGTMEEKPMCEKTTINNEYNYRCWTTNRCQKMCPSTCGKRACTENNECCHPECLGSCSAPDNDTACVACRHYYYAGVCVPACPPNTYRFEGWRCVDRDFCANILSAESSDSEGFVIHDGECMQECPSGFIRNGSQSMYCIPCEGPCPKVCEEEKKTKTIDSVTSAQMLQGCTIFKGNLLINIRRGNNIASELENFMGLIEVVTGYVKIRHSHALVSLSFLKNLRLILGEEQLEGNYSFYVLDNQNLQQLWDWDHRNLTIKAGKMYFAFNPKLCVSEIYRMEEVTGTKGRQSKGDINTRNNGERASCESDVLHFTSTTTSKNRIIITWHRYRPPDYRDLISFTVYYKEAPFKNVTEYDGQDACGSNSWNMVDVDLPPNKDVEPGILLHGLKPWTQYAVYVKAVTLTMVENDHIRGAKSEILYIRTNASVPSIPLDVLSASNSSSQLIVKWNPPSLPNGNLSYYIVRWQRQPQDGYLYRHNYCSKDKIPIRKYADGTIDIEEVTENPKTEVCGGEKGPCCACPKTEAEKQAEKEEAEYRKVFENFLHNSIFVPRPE
Sequence of Insulin-like growth factor 1 receptor (Homo sapiens) (P08069 741-1367 limits assumed): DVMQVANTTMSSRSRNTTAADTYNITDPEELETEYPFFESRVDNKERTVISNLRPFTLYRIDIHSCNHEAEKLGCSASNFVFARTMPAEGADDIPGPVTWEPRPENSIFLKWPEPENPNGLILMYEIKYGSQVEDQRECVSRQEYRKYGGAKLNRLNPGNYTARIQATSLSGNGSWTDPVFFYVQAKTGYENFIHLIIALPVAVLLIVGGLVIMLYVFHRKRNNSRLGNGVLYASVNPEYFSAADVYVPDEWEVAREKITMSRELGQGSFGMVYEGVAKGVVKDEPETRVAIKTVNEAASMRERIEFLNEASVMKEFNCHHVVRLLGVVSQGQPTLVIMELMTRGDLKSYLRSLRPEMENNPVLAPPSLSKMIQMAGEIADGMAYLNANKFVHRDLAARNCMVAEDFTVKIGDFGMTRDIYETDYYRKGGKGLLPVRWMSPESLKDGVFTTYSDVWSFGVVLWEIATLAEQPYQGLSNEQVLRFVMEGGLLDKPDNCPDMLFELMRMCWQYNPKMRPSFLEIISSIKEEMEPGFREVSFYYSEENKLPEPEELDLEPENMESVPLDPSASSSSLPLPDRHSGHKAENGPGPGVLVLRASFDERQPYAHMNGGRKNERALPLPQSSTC
Sequence of Tyrosine-protein kinase HCK (Homo sapiens) (P08631 2-526 limits assumed): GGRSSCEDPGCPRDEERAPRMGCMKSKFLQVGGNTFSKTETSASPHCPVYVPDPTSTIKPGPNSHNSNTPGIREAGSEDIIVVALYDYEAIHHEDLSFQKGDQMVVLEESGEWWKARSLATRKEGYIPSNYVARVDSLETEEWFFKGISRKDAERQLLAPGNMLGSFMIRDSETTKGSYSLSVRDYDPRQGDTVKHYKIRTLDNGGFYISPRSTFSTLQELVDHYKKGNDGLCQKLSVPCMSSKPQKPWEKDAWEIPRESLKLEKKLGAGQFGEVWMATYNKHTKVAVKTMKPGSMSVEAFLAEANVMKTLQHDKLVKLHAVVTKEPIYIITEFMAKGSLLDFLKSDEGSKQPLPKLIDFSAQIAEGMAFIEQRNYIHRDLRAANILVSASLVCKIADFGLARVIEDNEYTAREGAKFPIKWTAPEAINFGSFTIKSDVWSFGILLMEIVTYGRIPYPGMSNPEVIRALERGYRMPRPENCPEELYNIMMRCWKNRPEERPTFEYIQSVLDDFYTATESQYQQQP

Usually inhibition stands for the drop in the measured response relative to a control, in per cent. `CN(C)c1cc2c(Nc3ccc4nc(Cc5ccccc5)[nH]c4c3)ncnc2cn1`: the inhibition was 10.6% in experiment [1]; 6.15% in experiment [2]; 6.34% in [3]; 13.2% in [4]; -1.97% in experiment [5]; 7.56% in experiment [6]. The inhibition is 11.3% in [7]; 4.7% in [8]; 15.4% in experiment [9]; 4.62% in [10]; 27.7% in experiment [11]; 11.5% in experiment [12]. For the same compound, the inhibition in [13] came out at 30.6%; in experiment [14], 6.59%; in experiment [15], 11.5%; in experiment [16], 7.56%; in experiment [17], 8.05%; in [18], 3.36%. The inhibition in experiment [19] was 4.95%; in experiment [20], 1.45%.

As to `N#Cc1c(NC(=O)c2cccc3ccccc23)sc2c1CCCC2`, the inhibition in experiment [1] is 4.88%; in [2], 3.77%; in experiment [3], 9.99%; in experiment [4], 11.9%; in [5], -2.86%; in experiment [6], 0.07%. Further, the inhibition in [7] was -3.88%; in experiment [8] it was 0.85%; in experiment [9], 1.31%; in experiment [10], 2.07%; in [11], 4.04%; in [12] it was 4.79%. The inhibition in experiment [13] stood at 6.4%; in [14], 1.59%; in experiment [15] it was 2.51%; in [16] it was 5.97%; in experiment [17] it was 6.62%; in experiment [18] it was 0.81%. Moreover, the figures for the inhibition in [19] and in [20] were 1.11% and 1.77%, respectively.

`CS(=O)(=O)Nc1ccc(N/C=C2\C(=O)Nc3ccccc32)cc1`: the inhibition in experiment [1] was 9.7%; in experiment [2], -2.87%; in experiment [3], -1.15%; in experiment [4], -2.98%; in experiment [5], 59.1%; in experiment [6], 4.02%. For the same compound, the inhibition in [7] is 30.6%; in [8] it was 7.03%; in experiment [9], 41.7%; in experiment [10], 0.12%; in experiment [11], 4.85%; in experiment [12], -0.18%. Also, the inhibition was 14.1% in experiment [13]; -1.54% in [14]; 5.77% in [15]; -0.48% in [16]; 8.57% in [17]; -3.26% in [18]. Moreover, the results for the inhibition in experiment [19] and in [20] were -1.01% and -0.24%, respectively.
